From PubChem BioAssay (NCATS)
Records with an inconclusive call do not appear. Where a call stands in place of a potency, no number is given. Activity calls are given as the source filed them. Calls come from the whole dose curve; as a rule, active = well fitted inhibition curve with a large enough effect; inconclusive = small, poorly fitted or top-dose-only effect; inactive = flat fitted curve, though single readings scatter.
Potency is the fitted concentration of half-maximal effect.

The molecules below were run against Calcium and integrin-binding protein 1 (Homo sapiens) (UniProt Q99828) (assay: Primary qHTS for Identification of Calcium Integrin Binding Protein 1 (CIB1) Competitor (AID 1508620)). Details: CIB1-GST / FITC-alphaIIb peptide fluorescence polarization; series mostly up to 114 µM.
Chain of Calcium and integrin-binding protein 1 (Homo sapiens) (Q99828 whole entry, looked up): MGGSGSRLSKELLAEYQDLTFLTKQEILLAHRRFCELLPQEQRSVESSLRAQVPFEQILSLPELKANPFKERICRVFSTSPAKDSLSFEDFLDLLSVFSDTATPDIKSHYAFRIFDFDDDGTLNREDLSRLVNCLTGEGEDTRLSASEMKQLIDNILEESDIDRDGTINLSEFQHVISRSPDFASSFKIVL
How it was run: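 Fluorescence polarization competition: CIB1-GST (1 uM final) preincubated with compound 15 min at room temperature, then FITC-labeled alphaIIb peptide (100 nM final) added for another 15 min. Polarization read at Ex 480/Em 540.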
COc1ccnc(NC(=S)N2CCN(c3cccc(Cl)c3Cl)CC2)c1 was tested, and the Potency was “inactive”.
CN(C)c1ccc(C2N=C(Nc3nc4ccccc4o3)NC3=C2C(=O)CCC3)cc1 (stereo not given) was tested, and the Potency was “inactive”.
With Cc1cc2c(s1)c1cnn(Cc3cccc(Cl)c3)c(=O)c1n2C the Potency was “inactive”.
With S=C(Nc1ccc(Cl)c(Cl)c1)Nc1nnc(-c2ccncc2)s1 the Potency was “inactive”.
For Cc1ccc(OCCn2c(CCN(C)C(=O)C3CCCCC3)nc3ccccc32)cc1, the Potency was “inactive”.
O=C1CCCC2=C1C(c1ccccc1)N=C(Nc1nc3ccccc3o1)N2 (stereo not given) was tested, and the Potency was “inactive”.
With Cc1cc(C)nc(NC(=S)N2CCN(c3cnc4nccn4c3)CC2)c1 the Potency was “inactive”.
In the case of Cc1ccc(-c2nccc(=O)n2CC(=O)N(C)C(C)c2ccco2)cc1 (stereo not given), the Potency is reported as “inactive”.
For FC(F)(F)c1ccccc1-c1nc(NCC#Cc2cccnc2)c2ccccc2n1, the Potency was “inactive”.
Cc1cc(C)nc(NC(=S)N2CCN(c3ccc(S(C)(=O)=O)cc3F)CC2)c1 was tested, and the Potency was “inactive”.
With Cc1ccc(OCCCn2c(CCNC(=O)C3CCCCC3)nc3ccccc32)cc1 the Potency was “inactive”.
In the case of COc1ccc(C2Nc3ccccc3C(=O)N2Cc2ccco2)cc1COc1ccccc1 (stereo not given), the Potency is reported as “inactive”.
CC(C)c1cc2c(s1)c1cnn(Cc3ccccc3F)c(=O)c1n2C was tested, and the Potency was “inactive”.
Cc1ccnc(NC(=S)N2CCN(c3cccc([N+](=O)[O-])c3)CC2)c1 was tested, and the Potency was “inactive”.
For Fc1cc(Nc2nc(-c3ccncc3)nc3ccccc23)ccc1-c1cccc(OC(F)(F)F)c1, the Potency was “inactive”.
With Cc1cc(C=CC#N)cc(C)c1Nc1nc(Nc2ccc3c(c2)CCC3)c2[nH]cnc2n1 the Potency was “inactive”.
For CC(=O)c1ccc(N2CCN(S(=O)(=O)c3ccc4c(c3)C(=O)OC4)CC2)cc1, the Potency was “inactive”.
With O=c1c(Nc2ccc(Br)c(Br)c2)c(Nc2nnc(-c3ccncc3)s2)c1=O the Potency was “inactive”.
For N#Cc1nc(Nc2cccc3ccccc23)nc(NC2CCCC2)n1, the Potency was “inactive”.
For O=C(O)c1ccccc1OC1=NS(=O)(=O)c2ccccc21, the Potency was “inactive”.
For COc1cccc(CNc2ncnc3ccc(-c4c(C)noc4C)cc23)c1, the Potency was “inactive”.
For Nc1ccc(Nc2cc(O)c3ncccc3c2)cc1, the Potency was “inactive”.
Cc1ccc(-c2no[n+]([O-])c2C#N)cc1 was tested, and the Potency was “inactive”.
For N=c1c2c(ccn1CCc1ccccc1)Oc1ccc3ccccc3c1C2c1ccccc1 (stereo not given), the Potency was “inactive”.
With O=C(Cn1nc(-c2ccncc2)ccc1=O)NCCc1ccccc1 the Potency was “inactive”.
For CC(=O)Nc1sc2cnccc2c1-c1nc2ccccc2s1, the Potency was “inactive”.
With O=C(c1c(F)cccc1F)N1CCN(S(=O)(=O)c2ccc3c(c2)OCCO3)CC1 the Potency was “inactive”.
Cc1cc(C)nc(NC(=S)N2CCN(c3cc(Cl)cc(Cl)c3)CC2)c1 was tested, and the Potency was “inactive”.
In the case of COc1cccc(NS(=O)(=O)c2ccc3c(c2)CCC(=O)N3)c1, the Potency is reported as “inactive”.
With Cc1c([S+](=O)([O-])N2CCN([S+](=O)([O-])c3c(F)cccc3F)CC2)sc2ccc(Cl)cc12 the Potency was “inactive”.
With Cc1ccc(NC(=O)c2ccc3c(c2)CCC(=O)N3)cc1C the Potency was “inactive”.
In the case of Cc1ccccc1-c1nnc(NC(=O)Nc2ccc3ccccc3c2)s1, the Potency is reported as “inactive”.
For Cc1cccc(-c2nnc(C)n2CCCn2ccnc2)c1N, the Potency was “inactive”.
For O=C(Nc1ccccc1F)c1ccc(O)c2ncccc12, the Potency was “inactive”.
In the case of O=C(Nc1cncc(NC(=O)c2cccs2)c1)c1cccs1, the Potency is reported as “inactive”.
For CC(C)N1CCc2c(sc(NC(=O)Cc3ccccc3)c2-c2nc3ccccc3s2)C1, the Potency was 28.2 µM (active).
For CCOC(=O)CCC(=O)Nc1ncnc2c1C(c1ccccc1)c1c(ccc3ccccc13)O2 (stereo not given), the Potency was “inactive”.
With Cc1ccc(-c2ccc(CNc3nc(-c4ccccc4C(C)C)nc4ccsc34)cc2)cn1 the Potency was “inactive”.
Cc1ccc(S(=O)(=O)Nc2cccc3cccnc23)cc1 was tested, and the Potency was “inactive”.
With Cc1ccc(OCCn2c(CCNC(=O)c3ccccc3C(F)(F)F)nc3ccccc32)cc1 the Potency was “inactive”.
